Reference: PubChem BioAssay (NCI)
About 83,000 compounds went through this panel and 20% of them were active in at least one assay; those are over-represented in the sample as a whole.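 For each line, cells grew in 96-well plates with the test compound present at a single concentration for 48 hours.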 Active and inactive are the calls of the source. The calls were made as follows: active = growth percent below 10; inactive = the rest.

Legend:
Assay in all cases: NCI-60 one-dose screen, 48 h (100 = growth as untreated, 0 = no growth, -100 = all killed)
Conditions in all cases: 10 µM unless noted
[1] = test system: T-47D breast
[2] = test system: BT-549 breast
[3] = test system: MDA-MB-435 melanoma
[4] = test system: SW-620 colon
[5] = test system: MCF7 breast
[6] = test system: HCT-116 colon
[7] = test system: HCC-2998 colon
[8] = test system: KM12 colon

Measured: growth

CCN(CC)CCCOc1ccc2ncnc(Nc3ccc(Oc4cccc(C(F)(F)F)c4)c(Cl)c3)c2c1
inactive: [1] 18.7% | [2] 81.4%
active: [3] -85.7% | [4] -87% | [5] -45.2% | [6] -10.1% | [7] -85.4% | [8] -24.3%

C=C(C)[C@@H]1CCC[C@]2(C(=O)O)CC[C@]3(C)[C@@H](CC[C@@H]4[C@@]5(C)C/C(=C/c6ccncc6)C(=O)C(C)(C)[C@@H]5CC[C@]43C)[C@@H]12
active: [6] 4.88%
inactive: [1] 47.5% | [2] 46.5% | [3] 19.8% | [4] 17.5% | [5] 19.1% | [7] 23.8% | [8] 19.7%

Cc1cn(-c2cc(NC(=O)c3cncc(C#Cc4c(N)ncc5ccc(F)cc45)c3)cc(C(F)(F)F)c2)cn1
inactive: [1] 65.8% | [2] 86.4% | [3] 36.6% | [4] 33.3% | [5] 31.5% | [6] 19.4% | [7] 77.4% | [8] 14.1%

CCOC(=O)c1c(C)nc2c(c1N)CC(=O)N2Cc1ccc(OC)cc1
inactive: [1] 32.2% | [2] 18.5% | [3] 88.3% | [4] 77.6% | [5] 37.5% | [6] 12.6% | [7] 51.1% | [8] 58%

CCCCCN(CCCCC)CC(O)c1cc(C)c2ccc3cc(C(C)C)ccc3c2c1 (stereo not drawn)
inactive: [1] 53.3% | [2] 90.5%
active: [3] 0.846% | [4] -75.3% | [5] -86.2% | [6] -84.8% | [7] -50.8% | [8] -64.7%

CN1CCN(CCCOc2cccc3nc(Nc4ccc(F)c(F)c4)ccc23)CC1
inactive: [1] 19.4% | [2] 52.8%
active: [3] -81.5% | [4] -90.3% | [5] -87.6% | [6] -41.2% | [7] -83.8% | [8] -77.3%

Cc1ccc(-c2nc3nc(-c4ccccc4)nc(N4CCCN(S(C)(=O)=O)CC4)c3o2)cc1
inactive: [1] 92.1% | [2] 94.2% | [3] 34.5% | [4] 44.1% | [5] 65.1% | [6] 24.4% | [7] 96.6% | [8] 86.8%

N#CC1=C(N)Oc2ccc3ccccc3c2C1c1ccc([N+](=O)[O-])cc1 (stereo not drawn)
inactive: [1] 82.5% | [2] 91.7% | [4] 100% | [5] 66% | [6] 85.5% | [7] 107% | [8] 95.5%
active: [3] -51.3%

COc1ccc(C2=CN3CC=CC3CC2=O)cc1 (stereo not drawn)
inactive: [1] 75.3% | [2] 105% | [3] 96.9% | [4] 105% | [5] 93.4% | [6] 90.3% | [7] 91% | [8] 101%

COc1ccc(C#Cc2ccc(=O)oc2-c2cc(OC)c(OC)c(OC)c2)cc1O
inactive: [1] 45.2% | [2] 44.8% | [4] 31.2% | [5] 16% | [6] 14.9% | [8] 26.8%
active: [3] 0.895% | [7] 9.46%

O=C(CCl)NNc1nccc(Nc2ccc(S(=O)(=O)Nc3ccncc3)cc2)n1
inactive: [1] 15.9% | [2] 25.6% | [3] 41.3% | [4] 28.5% | [5] 22.3% | [6] 10.7% | [7] 95.3% | [8] 62%

CCN(CC)c1ccc(/C=N/NC(=O)Cc2ccc(Nc3ccnc(C(F)(F)F)c3)cc2)c(O)c1
inactive: [1] 27.6% | [2] 41.9% | [3] 23.9% | [4] 35.6% | [5] 20.9% | [6] 19.6% | [7] 26.9% | [8] 41%

O=C(NNc1cnccn1)c1nc2cc(F)ccc2n2cccc12
active: [5] 5.93% | [6] 5.5%
inactive: [1] 20% | [2] 32% | [3] 24.5% | [4] 19.6% | [7] 35.7% | [8] 18.5%

CC/C=C\C[C@H](O)C/C=C1/C(=O)C=C[C@@H]1C/C=C\CCCC(=O)O
active: [6] 8.9%
inactive: [1] 12% | [2] 46.2% | [3] 36.9% | [4] 49.6% | [5] 13.9% | [7] 57.7% | [8] 41.6%

CC1(C)CC(=O)c2c(nn(-c3ccc(Br)cc3)c2-c2cn(-c3ccccc3)nc2-c2cccnc2)C1
inactive: [1] 70.8% | [2] 86.9% | [3] 105% | [4] 91.4% | [5] 75.2% | [6] 85% | [7] 106% | [8] 97.1%

COC(=O)c1ccc(NC(=O)Nc2ccc(C(=O)OC)cc2)cc1
inactive: [1] 89% | [2] 99% | [3] 109% | [4] 112% | [5] 96.1% | [6] 95.3% | [7] 108% | [8] 113%

O=C(N/N=C/c1cc(Cl)ccc1O)c1ccccc1Nc1ccnc(C(F)(F)F)c1
active: [1] 8.91%
inactive: [2] 18.7% | [3] 35.2% | [4] 36.3% | [5] 20.6% | [6] 32.2% | [7] 81.3% | [8] 34.5%

Cc1cc(Nc2ccc(C(=O)N3CCCC3)cc2)nc(NCCCNc2ccnc3cc(Cl)ccc23)n1
inactive: [1] 77.8% | [2] 84.6% | [3] 79.6% | [4] 95.9% | [5] 51.6% | [6] 54.5% | [7] 80.9% | [8] 87.4%

CCc1ccc(CCC(=O)Nc2ncc(Cc3cc(Cl)ccc3Cl)s2)o1
inactive: [1] 44% | [2] 36.4% | [4] 24.1% | [5] 14% | [6] 17.5% | [7] 19.7% | [8] 20.3%
active: [3] -42.6%

CC(=O)OC[C@]12CC[C@@H]([C@@H](C)c3nnc(-c4ccncc4)o3)[C@@H]1[C@H]1CC[C@@H]3[C@@]4(C)CC[C@H](OC(C)=O)C(C)(C)[C@@H]4CC[C@@]3(C)[C@]1(C)CC2
inactive: [1] 66.5% | [2] 74.6% | [3] 87% | [4] 66.3% | [5] 84.9% | [6] 45.2% | [7] 101% | [8] 93.5%

CCCCNc1nnc2n(Cc3ccccc3)c(=O)c3c4c(sc3n12)CCCC4
inactive: [1] 43.2% | [2] 56.3% | [3] 51.8% | [4] 23.3% | [5] 43.4% | [6] 27.2% | [7] 65% | [8] 49.8%

COc1ccc(-c2nc(/C=C3\C(=O)N(C)c4ccccc43)c3ccccn23)cc1
inactive: [1] 76% | [2] 104% | [3] 104% | [4] 84.7% | [5] 61.9% | [6] 56.5% | [7] 102% | [8] 93.7%

O=C(/C=C/c1ccc(Cl)cc1)c1cccc(OCCCOc2cccc(C(=O)/C=C/c3ccc(Cl)cc3)c2)c1
inactive: [1] 78% | [2] 105% | [3] 101% | [4] 98.6% | [5] 21.1% | [6] 26% | [7] 104% | [8] 103%

CCN(CC)c1ccc(CNc2cc(C)nc3ccccc23)cc1
inactive: [1] 39% | [2] 71.6% | [3] 65.7% | [4] 76.9% | [5] 39.2% | [6] 52.1% | [7] 42.1% | [8] 71.9%

CNC1=CC(=O)c2c(C(=O)OC)c(C)[n+]([O-])c(C)c2C1=O
active: [3] -17.3%
inactive: [1] 52.4% | [2] 88.3% | [4] 42.5% | [5] 57% | [6] 16% | [7] 50.1% | [8] 61.3%

Fc1ccc(Cn2cc(CSc3nc4ccccc4o3)nn2)cc1
inactive: [1] 85.3% | [2] 103% | [3] 102% | [4] 101% | [5] 93.8% | [6] 92.3% | [7] 109% | [8] 97.6%

CCN1C(=O)N(CC)C2C1NC(=S)N2/N=C/c1ccc(C(F)(F)F)cc1 (stereo not drawn)
active: [3] 4.45%
inactive: [1] 74.7% | [2] 71% | [4] 55.3% | [5] 33.2% | [6] 54.9% | [7] 74% | [8] 56%

COc1ccc(CCN2C(=O)/C(=C/c3ccc(C4Oc5ccccc5C5CC(c6ccccc6)=NN54)cc3)SC2=S)cc1 (stereo not drawn)
inactive: [1] 103% | [2] 101% | [3] 104% | [4] 100% | [5] 97.3% | [6] 104% | [7] 104% | [8] 106%

O=C(Nc1ncccc1OCc1ccccc1)NC1CCCCCC1
inactive: [1] 71% | [2] 78.2% | [3] 89% | [4] 94.9% | [5] 79.9% | [6] 58.2% | [7] 105% | [8] 88.8%

COc1cc(OC)c2sc(-c3ccc(-n4cncc4-c4cc(OC)c(OC)c(OC)c4)cc3)nc2c1
inactive: [1] 32.4% | [2] 45.1% | [3] 35.2% | [4] 56.6% | [5] 49.8% | [6] 48.6% | [7] 95.3% | [8] 52.4%

CCOC(=O)/C=C1\S/C(=N\Nc2cc(=O)[nH]c3ccccc23)N(c2ccccc2)C1=O
inactive: [1] 94.6% | [2] 98.4% | [3] 106% | [4] 101% | [5] 91.5% | [6] 98.5% | [7] 110% | [8] 101%
